Data on 5 compounds can be found in PubChem BioAssay.

The structures appear in SMILES notation. The source made the active and inactive calls. Unless noted, how the calls were made is not given here.

The nature of test [1]: compounds binding Alexa647 anti-His antibody – biochemical, small-molecule microarray, 635 nm fluorescence, artefact control for SMM control protein annotation, primary screen (AID 1128).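 Further: score merges feature fluorescence with signal-to-noise for each printed compound spot.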 The settings on record: higher = more signal.
Test [2] concerns Human papillomavirus type 1a E7 protein (residues 1-88). Nature of the test: HPV1a E7 small-molecule binders, primary screen, biochemical, small-molecule microarray, residues 1-88, 635 nm (AID 1129). The settings on record: small-molecule microarray binding, fluorescence 635 nm; higher = more signal.
Test [3] addresses Focal adhesion kinase 1 (Homo sapiens) (UniProt Q05397). Briefly: PTK2 protein binding on printed compound slides – biochemical, small-molecule microarray, 635/667 nm fluorescence, BSA, DTT, primary screen (AID 1130).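 Further: composite of spot emission at 667 nm and signal to noise over triplicate slides.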 Particulars: 635 nm fluorescence, higher = more signal.
Test [4] concerns Fibrinogen (Alexa647-labelled). Briefly: Alexa647-fibrinogen binding to printed small molecules – biochemical, small-molecule microarray, 635/667 nm fluorescence, artefact control for SMM control-protein annotation, profiling panel (AID 1131).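 Further: z-score merges 667 nm fluorescence with per-spot signal-to-noise over triplicate slides.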 The settings on record: fibrinogen-A647 binding fluorescence, higher = more signal.
The target of test [5] is Follistatin (Homo sapiens) (UniProt P19883). Briefly: FST protein binding to printed compounds – biochemical, small-molecule microarray, 635/667 nm fluorescence, primary screen (AID 1132). Particulars: 635 nm fluorescence, higher = more signal.
Sequence of Follistatin (Homo sapiens) (P19883 whole entry, looked up): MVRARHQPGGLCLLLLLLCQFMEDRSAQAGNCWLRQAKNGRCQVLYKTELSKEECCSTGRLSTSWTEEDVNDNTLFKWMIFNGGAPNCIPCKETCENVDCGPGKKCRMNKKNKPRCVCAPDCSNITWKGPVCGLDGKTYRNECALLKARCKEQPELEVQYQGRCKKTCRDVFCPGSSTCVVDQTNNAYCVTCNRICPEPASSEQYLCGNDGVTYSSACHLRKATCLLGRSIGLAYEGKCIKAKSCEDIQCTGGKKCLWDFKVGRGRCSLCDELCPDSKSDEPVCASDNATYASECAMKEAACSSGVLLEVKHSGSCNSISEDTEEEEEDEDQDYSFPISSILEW
Test [6] deals with Fibroblast growth factor 2 (Homo sapiens) (UniProt P09038). Nature of the test: basic fibroblast growth factor binding to printed compounds – biochemical, small-molecule microarray, 635/667 nm fluorescence, primary screen (AID 1133). The settings on record: FGF2, fluorescence 635/667, higher = more signal.
Sequence of Fibroblast growth factor 2 (Homo sapiens) (P09038 whole entry, looked up): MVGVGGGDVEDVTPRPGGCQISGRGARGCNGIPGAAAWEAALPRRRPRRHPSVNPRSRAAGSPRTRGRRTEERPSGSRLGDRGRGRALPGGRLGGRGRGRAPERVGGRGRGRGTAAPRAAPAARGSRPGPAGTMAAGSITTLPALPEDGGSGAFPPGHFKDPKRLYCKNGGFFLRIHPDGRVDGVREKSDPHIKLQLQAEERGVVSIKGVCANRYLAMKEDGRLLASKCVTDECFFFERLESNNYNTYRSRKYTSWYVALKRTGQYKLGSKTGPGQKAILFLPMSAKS
Test [7] can be described thus: JC-1 mitochondrial potential readout, lung cancer cells – cell-based, A549, JC-1 fluorescence, basal, 24 h, 100 nL, profiling panel (AID 1138).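 Further: A549 lung adenocarcinoma cells under basal conditions with no added stimulus; test concentration not given here.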 Particulars: higher = more signal.
For test [8], the system named is Lefty1. Nature of the test: Lefty1 protein binding to printed compounds – biochemical, small-molecule microarray, 635/667 nm fluorescence, primary screen (AID 1139). The settings on record: fluorescence 635/667, higher = more signal.
The subject of test [9] is wheat germ agglutinin (Triticum aestivum), Alexa647-labelled. Briefly: Alexa647-WGA lectin binding to printed small molecules – biochemical, small-molecule microarray, 635/667 nm fluorescence, artefact control for SMM control-protein annotation, profiling panel (AID 1140).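 Further: score merges 667 nm feature emission with signal to noise over triplicate slides.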 The settings on record: WGA-A647 binding, 635 nm fluorescence, higher = more signal.
Test [10] addresses Luciferin 4-monooxygenase (Photinus pyralis) (UniProt P08659). Briefly: inhibition of purified Photinus pyralis luciferase – biochemical, luminescence, purified enzyme, 2006 set, primary screen (AID 1141).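 Further: cell-free assay with purified firefly luciferase at 100 ng per well in PBS; test concentration not given here.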 Particulars: purified firefly luciferase, SteadyGlo luminescence, 30 min; higher = more signal, called active from +8 up or from −8 down.
Test [11] has as its system Wnt5a (protein binding on small-molecule microarray). Nature of the test: small molecules binding Wnt5a protein – biophysical, small-molecule microarray, 635/667 nm fluorescence, primary screen (AID 1142).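 Further: fluorescence read at 667 nm with signal to noise per printed feature.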 Particulars: 635 nm fluorescence, higher = more signal.
Test [12] can be described thus: ATP-based viability of Huh7 replicon cells – cell-based, CellTiter-Glo luminescence, basal, 48 h, cytotoxicity control for HCV replication inhibitor project, primary screen (AID 1143).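 Further: Huh7 hepatoma cells carrying a hepatitis C replication reporter with no stimulus; test concentration not given here.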 The settings on record: higher = more signal, called active from +8 up or from −8 down. A general note: In antiviral work, replicon cells carry a viral genome segment that copies itself.

Test [13] is described as follows: Pseudomonas biofilm growth suppression – PAO1 strain, BacTiter-Glo luminescence, LB-PBS, primary screen (AID 1144). Particulars: P. aeruginosa PAO1 biofilm, 12 h, higher = more signal.
The nature of test [14]: basal CRE-LacZ reporter activity in PC12 – cell-based, unstimulated, primary screen (AID 1145). Particulars: no forskolin, luminescence, 4.5 h, higher = more signal, called active from +8 up or from −8 down.
Test [15] is described as follows: forskolin-driven CRE-LacZ activity in PC12 – cell-based, CRE-LacZ reporter, forskolin-stimulated, primary screen (AID 1146).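 Further: PC12 cells with 6xCRE LacZ reporter stimulated by forskolin 10 µM; beta-galactosidase reporter signal reflecting CREB driven transcription.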 The settings on record: luminescence, 4.5 h, higher = more signal, called active from +8 up or from −8 down.
Test [16] has as its target Streptavidin (Streptomyces avidinii) (UniProt P22629). Briefly: compounds binding control protein streptavidin – biophysical, small-molecule microarray, 635/667 nm fluorescence, artefact control for SMM compound annotation, primary screen (AID 1147).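 Further: signal reflects streptavidin binding to arrayed compounds as a control protein.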 Particulars: higher = more signal.
A short description of test [17]: probe aInhba binding on compound microarray – biochemical, small-molecule microarray, 635/667 nm fluorescence, primary screen (AID 1148).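 Further: score merges 667nm spot fluorescence with signal-to-noise for antibody binding to printed compounds.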 The settings on record: higher = more signal.
For test [18], the target named is Torsin-1A (Homo sapiens) (UniProt O14656). Briefly: TOR1A wild-type binding on microarray – cell lysate, small-molecule microarray, lysate, 635/667 nm, primary screen (AID 1149). The settings on record: COS7 hTOR1A-WT lysate, 635 nm fluorescence, higher = more signal.
Sequence of Torsin-1A (Homo sapiens) (O14656 whole entry, looked up): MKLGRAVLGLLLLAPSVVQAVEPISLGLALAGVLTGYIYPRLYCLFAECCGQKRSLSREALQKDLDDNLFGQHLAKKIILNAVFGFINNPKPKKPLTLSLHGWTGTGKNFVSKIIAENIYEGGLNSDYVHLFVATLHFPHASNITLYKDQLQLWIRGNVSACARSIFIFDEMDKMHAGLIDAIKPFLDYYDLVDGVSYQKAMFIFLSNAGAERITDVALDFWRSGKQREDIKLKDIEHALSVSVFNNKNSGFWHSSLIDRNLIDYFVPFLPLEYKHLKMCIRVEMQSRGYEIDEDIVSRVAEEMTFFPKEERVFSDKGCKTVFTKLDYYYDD
Test [19] has the same target. Nature of the test: torsin A mutant lysate binding on microarrays – cell lysate, small-molecule microarray, COS7 lysate, 635/667 nm fluorescence, primary screen (AID 1150).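 Further: score pools 667 nm emission and signal to noise measuring lysate protein binding.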 Particulars: COS7 hTOR1A mutant lysate, 635 nm fluorescence, higher = more signal.
Test [20] concerns Sonic hedgehog protein (Shh). Nature of the test: Sonic hedgehog microarray binding compounds – biochemical, small-molecule microarray, 635/667 nm fluorescence, primary screen (AID 1151).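 Further: Shh protein binding to compounds spotted on small-molecule microarray slides; score combines spot fluorescence intensity with signal-to-noise across triplicate slides.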 The settings on record: 635 nm fluorescence, higher = more signal.

Sequence of Focal adhesion kinase 1 (Homo sapiens) (Q05397 whole entry, looked up): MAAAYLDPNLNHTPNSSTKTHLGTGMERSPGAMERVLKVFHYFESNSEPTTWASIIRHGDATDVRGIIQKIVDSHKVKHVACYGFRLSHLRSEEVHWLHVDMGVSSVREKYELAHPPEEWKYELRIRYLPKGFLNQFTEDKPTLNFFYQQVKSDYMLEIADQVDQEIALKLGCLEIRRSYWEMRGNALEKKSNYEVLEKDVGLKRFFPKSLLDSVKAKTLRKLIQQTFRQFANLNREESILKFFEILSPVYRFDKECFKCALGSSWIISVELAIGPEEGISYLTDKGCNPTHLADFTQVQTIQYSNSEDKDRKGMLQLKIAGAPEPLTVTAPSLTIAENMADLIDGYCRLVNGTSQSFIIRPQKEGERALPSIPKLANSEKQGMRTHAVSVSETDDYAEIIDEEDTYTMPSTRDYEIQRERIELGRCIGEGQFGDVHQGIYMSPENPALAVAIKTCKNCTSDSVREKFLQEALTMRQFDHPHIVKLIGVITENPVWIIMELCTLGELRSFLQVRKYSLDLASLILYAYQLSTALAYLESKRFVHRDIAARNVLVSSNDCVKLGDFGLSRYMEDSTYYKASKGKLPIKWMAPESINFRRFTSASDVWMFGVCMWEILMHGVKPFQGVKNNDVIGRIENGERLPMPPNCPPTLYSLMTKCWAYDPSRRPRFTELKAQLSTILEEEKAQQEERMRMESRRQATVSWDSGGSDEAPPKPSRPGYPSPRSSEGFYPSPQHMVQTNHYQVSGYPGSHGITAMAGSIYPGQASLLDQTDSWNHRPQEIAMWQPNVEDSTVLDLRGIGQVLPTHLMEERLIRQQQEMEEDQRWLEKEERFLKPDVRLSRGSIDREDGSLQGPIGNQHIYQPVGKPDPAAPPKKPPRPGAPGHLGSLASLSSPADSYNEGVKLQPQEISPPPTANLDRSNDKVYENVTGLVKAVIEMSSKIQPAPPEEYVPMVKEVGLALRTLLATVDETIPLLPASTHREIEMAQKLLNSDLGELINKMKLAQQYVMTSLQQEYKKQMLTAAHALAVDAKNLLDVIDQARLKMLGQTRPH
Sequence of Streptavidin (Streptomyces avidinii) (P22629 whole entry, looked up): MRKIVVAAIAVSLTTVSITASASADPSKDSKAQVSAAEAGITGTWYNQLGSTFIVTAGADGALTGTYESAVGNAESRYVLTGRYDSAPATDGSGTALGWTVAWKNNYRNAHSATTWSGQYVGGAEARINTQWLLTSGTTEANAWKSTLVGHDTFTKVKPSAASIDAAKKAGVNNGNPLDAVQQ
Sequence of Luciferin 4-monooxygenase (Photinus pyralis) (P08659 whole entry, looked up): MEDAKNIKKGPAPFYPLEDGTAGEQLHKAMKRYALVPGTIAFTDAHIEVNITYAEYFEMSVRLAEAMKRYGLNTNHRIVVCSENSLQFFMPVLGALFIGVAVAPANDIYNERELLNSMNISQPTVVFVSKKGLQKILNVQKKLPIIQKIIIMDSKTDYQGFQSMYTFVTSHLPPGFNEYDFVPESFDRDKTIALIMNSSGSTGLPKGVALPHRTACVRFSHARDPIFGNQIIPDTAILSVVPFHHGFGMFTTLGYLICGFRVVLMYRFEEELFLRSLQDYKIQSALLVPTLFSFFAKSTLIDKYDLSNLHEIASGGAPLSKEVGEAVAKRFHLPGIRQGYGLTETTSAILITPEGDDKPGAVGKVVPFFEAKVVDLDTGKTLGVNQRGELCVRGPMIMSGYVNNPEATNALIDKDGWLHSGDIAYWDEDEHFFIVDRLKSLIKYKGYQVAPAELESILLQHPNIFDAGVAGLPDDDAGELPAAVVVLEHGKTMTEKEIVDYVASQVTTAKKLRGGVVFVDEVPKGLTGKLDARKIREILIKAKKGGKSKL

With `COC(=O)[C@H](Cc1ccccc1)N[C@@H](/C=C/C1CC1)[C@H](O)Cc1ccccc1`, the composite z-score is -0.477 in test [1]; -0.236 in test [2]; -0.415 in test [3]; 0.475 in test [4]; -0.405 in [5]; -0.489 in [6]. Besides, the composite z-score in test [8] is -0.21; in test [9], 0.319; in test [11], 1.2; in test [16], 0.648; in test [17], -0.231; in test [18], 0.324. Also, the composite z-score in [19] was 0.341; in [20], -0.21. The z-score was -0.349 in test [7]; 0.702 (inactive) in test [10]; -0.389 (inactive) in test [12]; 0.186 (inactive) in test [13]; 1.31 (inactive) in test [14]; 0.15 (inactive) in [15].
For the compound `COC(=O)[C@@]1(Cc2ccc(F)cc2)[C@H]2c3cc(C(=O)N(C)C)n(Cc4cc(F)c(F)c(F)c4)c3C[C@H]2CN1C(=O)c1ccccc1`, the composite z-score in test [1] was 1.13; in [2], 1.21; in [3], 0.538; in test [4] it was 0.711; in test [5], 1.02; in test [6], -0.0402. Moreover, the composite z-score in [8] was -0.788; in test [9], 0.704; in test [11], 0.283; in test [16], 1.25; in [17], 1.08; in test [18], -0.272. Besides, the composite z-score in test [19] is 0.193; in test [20] it was -0.176. Also, the z-score is 0.918 in test [7]; 2.37 (inactive) in test [10]; -3 (inactive) in [12]; 0.459 (inactive) in [13]; 1.53 (inactive) in test [14]; 0.578 (inactive) in test [15].
On to `COCCOC(=O)N1C(=O)[C@@]2(c3cc(C#CCNC(N)=O)ccc31)[C@H](C(=O)N1CCN(c3ncccn3)CC1)[C@H]1C(=O)O[C@H](c3ccccc3)[C@H](c3ccccc3)N1[C@@H]2c1ccc(OCCO)cc1`, for which the composite z-score was 0.549 in test [1]; 1.12 in test [2]; -0.171 in test [3]; 0.931 in test [4]; 1.12 in test [5]; 0.674 in [6]. The composite z-score in [8] was found to be 0.465; in test [9] it was 0.723; in test [11], 0.344; in test [16], 0.619; in [17] it was 0.0154; in test [18], 1.44. The values for the composite z-score in test [19] and in [20] were 0.453 and 0.911, respectively. The z-score in test [7] was -1.25; in [10], -1.47 (inactive); in [12] it was 0.0164 (inactive); in test [13], -0.82 (inactive); in [14], 1.04 (inactive); in [15], -0.0748 (inactive).
Take `COCCOC(=O)N1C(=O)[C@@]2(c3cc(C#CCC(C(=O)OC)C(=O)OC)ccc31)[C@H](C(=O)N1CCN(c3ncccn3)CC1)[C@H]1C(=O)O[C@H](c3ccccc3)[C@H](c3ccccc3)N1[C@@H]2c1ccccc1OCCO`: the composite z-score in test [1] turned out to be 1.02; in [2] it was 1.2; in test [3] it was 0.467; in test [4] it was 0.997; in test [5], 1.38; in [6], 1.29. Further, the composite z-score came to 1.54 in test [8]; 0.755 in [9]; 0.833 in test [11]; 0.39 in test [16]; 0.326 in test [17]; 0.135 in test [18]. Further, the figures for the composite z-score in [19] and in [20] were 0.579 and 2.19, respectively. In addition, the z-score in test [7] was -0.835; in [10] it was -0.291 (inactive); in test [12], -3.78 (inactive); in test [13] it was 1.13 (inactive); in test [14] it was -0.337 (inactive); in test [15] it was -0.374 (inactive).
For the compound `Cc1ccc(N2C(=O)c3ccccc3[C@@H](C(=O)NC3CC3)[C@@H]2c2ccc(CO)cc2)nc1`, the composite z-score in test [1] was 0.442; in test [2], -0.372; in [3], -1.29; in test [4], -3.9; in test [5] it was -0.71; in test [6] it was 0.392. For the same compound, the composite z-score in [8] is -1.79; in test [9], -0.0414; in test [11] it was -0.645; in [16], -1.76; in test [17], -0.282; in test [18] it was 1.23. In addition, the composite z-score in test [19] was 0.969; in test [20], -0.958. Also, the z-score in test [7] is -0.487; in test [10], 0.309 (inactive); in [12] it was 0.256 (inactive); in test [13], -0.754 (inactive); in test [14] it was -0.062 (inactive); in test [15], 0.986 (inactive).
